Compounds with a hit are over-represented: about 2.3% of the library has one in this group of screens.
TGFb inhibitor: qHTS for Inhibitors of TGF-b; HepG2 CAGA-GFP TGF-b/SMAD3 reporter, GFP fluorescence, 18 h; TGF-beta stimulated, 500 pg/mL final; Potency, µM (series often up to 46.1 µM), hits mostly inhibitors; hit rate 1.2% among 410,000; AID 588855, 2011; note: nearly all actives have a fitted effect of over 65% in size
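Using HEPG2 CAGA-GFP reporter cells at 1000 cells/well, we pinned test compounds, stimulated with recombinant TGF-beta (500 pg/mL final) and measured total well GFP after 18 h.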
ATXN2 expr inh: Primary qHTS for Inhibitors of ATXN expression | HEK-293 ATXN2-luciferase reporter, luminescence, 24 h | Potency, µM (highest dose often 57 µM), hits mostly inhibitors | hit rate 0.72% among 360,000; note: nearly all actives have a fitted effect of over 55% in size
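ATXN2-luciferase reporter cells (luciferase flanked by upstream and downstream ATXN2 gene portions) were treated 24 h at 37 °C with compounds at up to 57 uM. SteadyGlo luminescence gave expression; GF-AFC fluorescence gave viability.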
HepG2 viability: qHTS for Inhibitors of TGF-b: Cytotox Counterscreen | HepG2 CAGA-GFP viability, ATP luminescence, 18 h | Potency, µM (doses to about 46.1 µM), most hits filed as cytotoxic | hit rate 0.76% among 410,000 | AID 588856, 2011
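HepG2 CAGA-GFP cells (1000/well, DMEM with 1% FBS) received compound, then TGF-beta at 500 pg/mL final, and were incubated 18 hours at 37 degrees C. Viability was read by CellTiter-Glo luminescence. Media-only wells were set as complete cell-killing and DMSO as no toxicity.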
S2 tox: Viability Counterscreen for Primary qHTS for Inhibitors of ATXN expression; S2 cells (HEK-293 line with an ATXN2-luciferase reporter) viability, CellTiter-Fluor protease fluorescence, 24 h; Potency, µM (series often up to 56.7 µM), hits mostly cytotoxic; hit rate 0.49% among 400,000; AID 651635, 2014; note: nearly all actives have a fitted effect of over 40% in size
Each line names hits and unclear results; the compound was inactive in the other large screens; ! = not active in a repeat. Calls come from the whole dose curve; as a rule, active = well fitted curve in the direction sought with a large enough effect; inconclusive = small, poorly fitted or top-dose-only effect, or another doubt; inactive = no such curve, though single readings can be large; an effect the other way counts as inactive or inconclusive.

Cc1cc(C)c(S(=O)(=O)Nc2ccc(O)cc2)c(C)c1	none
COc1cc(N2C(=O)C=CC2=O)c(OC)cc1Cl	TGFb inhibitor 11µM, ATXN2 expr inh inconclusive, S2 tox 20µM
O=C(NCCCNc1ccc([N+](=O)[O-])cc1)C(F)(F)F	TGFb inhibitor inconclusive
O=C(NCCc1cccs1)c1ccc(Cl)cc1	none
Cc1ccc2nc(-c3ccco3)c(CC(C)(C)C)n2c1	TGFb inhibitor inconclusive, ATXN2 expr inh inconclusive, S2 tox 20µM
NC(Cc1ccc(C(F)(F)F)cc1)c1csc(NC(=O)Nc2ccccc2)n1 (stereo not drawn)	TGFb inhibitor inconclusive, ATXN2 expr inh inconclusive, HepG2 viability 16µM (no result: S2 tox)
CC(CN1CCOCC1)OC(=O)c1cccs1 (stereo not drawn)	none
O=C(C[n+]1ccccc1Br)c1ccc(I)cc1	none (no result: ATXN2 expr inh, S2 tox)
Cc1ccc(C(=O)N(CCCN(C)C)c2nc3ccc(Cl)cc3s2)cc1C	TGFb inhibitor inconclusive, ATXN2 expr inh inconclusive, HepG2 viability 22.4µM, S2 tox inconclusive
Cc1ccc(S(=O)(=O)Nc2ccc(C(OC(=O)c3ccccc3[N+](=O)[O-])(C(F)(F)F)C(F)(F)F)cc2)cc1	TGFb inhibitor 10µM, HepG2 viability 10µM
CCN(CC)c1ccc2nc3ccccc3[n+](CC)c2c1	TGFb inhibitor inconclusive, ATXN2 expr inh inconclusive, S2 tox 8.9µM
CC(OC(=O)c1ccc(S(C)(=O)=O)c([N+](=O)[O-])c1)C(=O)NC1C2CC3CC(C2)CC1C3 (stereo not drawn)	TGFb inhibitor 3.2µM, ATXN2 expr inh inconclusive, S2 tox 3.2µM
CCOC(=O)C1CCN(C(=O)c2ccc3c(=O)n4nc(Nc5cc(C)ccc5C)sc4nc3c2)CC1	TGFb inhibitor 13µM
Cc1ccc(S(=O)(=O)/C(=C/Cl)NC(=O)c2ccccc2)cc1	TGFb inhibitor inconclusive, ATXN2 expr inh 10µM, S2 tox inconclusive
Cc1ccc(-n2ncc3c(NCCCN(C)C)ncnc32)cc1Cl	TGFb inhibitor inconclusive, ATXN2 expr inh inconclusive, HepG2 viability 13µM (no result: S2 tox)
O=CNc1ccc(/C=C/c2ccnc3ccccc23)cc1	none (no result: ATXN2 expr inh, S2 tox)
NC(=O)NS(=O)(=O)c1ccc(Cl)cc1	none (no result: TGFb inhibitor, HepG2 viability)
COc1ccc(-c2nc3sc(CCNC(=O)c4ccc(Br)o4)c(C)n3n2)cc1	TGFb inhibitor inconclusive, S2 tox inconclusive
CS(=O)(=O)c1ccc(-c2cccc3c2OC(CNC(=O)c2ccnc(Cl)c2)C3)cc1 (stereo not drawn)	none (no result: TGFb inhibitor, ATXN2 expr inh, HepG2 viability)
Cc1ccc(C2c3c(-c4ccccc4O)n[nH]c3C(=O)N2CCc2ccccc2)cc1 (stereo not drawn)	TGFb inhibitor 11µM (no result: ATXN2 expr inh, S2 tox)
CCOC(=O)c1ccc(NCc2nc3ccccc3n2C)cc1	none
CCC1CC=CC2C1C(=O)N(Cc1ccccc1)C2c1ccoc1 (stereo not drawn)	TGFb inhibitor 10µM (no result: ATXN2 expr inh, S2 tox)
CCN1C(C(=O)c2ccccc2)=C(OC(=O)c2ccc(Cl)cc2)c2ccccc2S1(=O)=O	TGFb inhibitor 11.2µM (no result: ATXN2 expr inh, S2 tox)
CCCCC(=O)OC1=C(C(=O)c2ccccc2)N(C)S(=O)(=O)c2ccccc21	TGFb inhibitor 17.8µM
COc1ccc(NC(=O)[C@@H]2CC=C[C@@H]3CCN(Cc4ccccc4)C(=O)[C@@H]32)cc1	TGFb inhibitor inconclusive
O=C(NNc1ncc(C(F)(F)F)cc1Cl)c1ccc(Cl)c(Cl)c1	none
O=[N+]([O-])c1cncc([N+](=O)[O-])c1Nc1cccc(O)c1	TGFb inhibitor inconclusive, ATXN2 expr inh 20µM (no result: S2 tox)
O=C1C(C2=C(O)c3ccccc3C2=O)=Nc2ccccc21	ATXN2 expr inh inconclusive, HepG2 viability 11µM, S2 tox inconclusive
CCc1ccc(OCCCn2c(CCNC(=O)C3CCCCC3)nc3ccccc32)cc1	none (no result: ATXN2 expr inh, S2 tox)
O=C(O)c1ccc(Cn2cc(/C=C\[N+](=O)[O-])c3ccccc32)o1	none (no result: ATXN2 expr inh, S2 tox)
Cc1cccc(NC(=S)N=Nc2c(O)n(CN3CCOCC3)c3ccccc23)c1C	TGFb inhibitor 2.24µM (no result: ATXN2 expr inh, S2 tox)
Cc1nn(Cc2c(Cl)cccc2Cl)c(C)c1NC(=O)c1cn(-c2ccccc2)nc1-c1ccccc1	ATXN2 expr inh 13µM, S2 tox 13µM
CCC[C@H](NC(=O)C(C#N)=Cc1cccc(Br)n1)c1ccccc1	ATXN2 expr inh 11µM (no result: TGFb inhibitor, HepG2 viability, S2 tox)
c1cc(-c2cnn3cc(-c4ccc(OCCN5CCCCC5)cc4)cnc23)ccn1	ATXN2 expr inh 3.9µM (no result: TGFb inhibitor, HepG2 viability, S2 tox)
COC(=O)C[C@H]1c2ccccc2S(=O)(=O)N1c1ccc(N(C)C)cc1	none (no result: ATXN2 expr inh, S2 tox)
CC(C)c1ccc(C2c3c(-c4ccccc4O)n[nH]c3C(=O)N2CCc2ccccc2)cc1 (stereo not drawn)	none (no result: ATXN2 expr inh, S2 tox)
COCc1cc(Sc2ccc(Cl)cc2)nc(C)n1	none
CCN(CC)c1ccc2nc3ccc(N)cc3[n+](-c3ccccc3)c2c1	TGFb inhibitor inconclusive, ATXN2 expr inh 13µM, S2 tox 16µM
CCOC(=O)c1c(-c2cccs2)csc1NC(=O)CN1CC(C)OC(C)C1 (stereo not drawn)	TGFb inhibitor inconclusive, HepG2 viability 20µM
COc1ccc2c(c1)-c1nc(-n3ncc(C(=O)NC[C@@H]4CCCN5CCCC[C@H]45)c3C)ncc1CC2	S2 tox 25µM (no result: TGFb inhibitor, ATXN2 expr inh, HepG2 viability)
CN(C)CCCN(C(=O)c1ccc(C(=O)c2ccccc2)cc1)c1nc2cc3c(cc2s1)OCCO3	TGFb inhibitor 14.1µM
CCCN(CCC)C(=O)CSc1nc2n[nH]c(C)c2c(=N)n1-c1ccc(OCC)cc1	TGFb inhibitor inconclusive
COc1cc(NC(=O)COc2ccccc2[N+](=O)[O-])ccc1NC(=O)c1cccs1	TGFb inhibitor inconclusive, ATXN2 expr inh inconclusive, S2 tox 13µM
CCNS(=O)(=O)c1ccc(CCC(=O)NC2CCCC2)cc1	HepG2 viability 0.1µM
CCC(C)(C)NC(=O)c1ccc(Sc2nncn2C)c([N+](=O)[O-])c1	none
COc1ccc(C(=O)NCC2Cc3cc(C)cc(-c4cc(C(C)=O)ccc4F)c3O2)c(OC)c1OC (stereo not drawn)	none (no result: TGFb inhibitor, ATXN2 expr inh, HepG2 viability)
COc1cccc(CN2CCC2(C)C(=O)Nc2cccc3cccnc23)c1OC (stereo not drawn)	TGFb inhibitor 11µM, ATXN2 expr inh 2.5µM, S2 tox inconclusive
NS(=O)(=O)c1ccc(N=Nc2c(=O)[nH]n3c(=O)c4c([nH]c23)CCCC4)cc1	S2 tox 9.5µM
Nc1ncnc2c1ncn2[C@@H]1O[C@H](C(=O)NCCc2ccc(F)cc2)[C@@H](O)[C@H]1O	none
COC(=O)CN1CC(=O)c2ccccc2S1(=O)=O	none (no result: ATXN2 expr inh, S2 tox)
CCCCCCSc1cc(-c2nc3ccc(C)cn3c2NCCCC)ccc1OC	TGFb inhibitor inconclusive, S2 tox 14µM
O=C(CNC(=O)c1ccccc1)OCC(=O)c1ccc2ccccc2c1	none (no result: ATXN2 expr inh, S2 tox)
C[C@@H]1CC=C[C@H]2[C@H]1C(=O)N(Cc1ccccc1)[C@H]2c1cccc([N+](=O)[O-])c1	none
